Measured values taken from the supplement of paper PMC11219838.
Unmarked numbers belong to inactive results.

Each molecule was assayed on Meloidogyne hapla J2 (assay: proportion of mobile M. hapla J2 relative to DMSO control (fraction of DMSO control); higher = more viable, less nematicidal, active = 0.7 or less). Details: 60 µM; 5 days; temperature: 20 °C.
In short: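 About 25 M. hapla J2 were added per 96-well well in distilled water, and compound was pinned to 60 µM final (0.6% v/v DMSO). Sealed plates were shaken at 200 rpm for 5 days at 20 °C, then 2 µL 1 M NaOH was added before microscopic mobility scoring. Mobility was divided by the mean of eight DMSO wells on the same plate, and two biological replicates were averaged.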

SMILES | proportion of mobile M. hapla J2
CNC(=O)c1ccccc1-c1nc(-c2ccc(F)cc2)no1 | 0.987
COc1cccc(-c2noc(COc3ccc(C)cc3)n2)c1 | 0.769
c1coc(-c2nc(-c3cccs3)no2)c1 | 1.01
COc1cccc(-c2noc(COc3ccc(C(C)C)cc3)n2)c1 | 0.968
N#Cc1ccccc1NC(=O)CSc1nnc(-c2ccccc2)o1 | 0.955
Brc1ccc(-c2noc(-c3cccs3)n2)cc1 | 0.884
Brc1ccc(-c2nc(-c3ccc4c(c3)OCO4)no2)cc1 | 1.03
O=C(Nc1cccc(-c2noc(-c3cccnc3)n2)c1)c1cccs1 | 0.999
COc1cccc(-c2nnc(SCc3ccccc3C)o2)c1 | 1.01
COc1ccc(Cl)cc1NC(=O)CSc1nnc(-c2ccc(C)cc2)o1 | 0.982
Cc1ccccc1OCc1nc(-c2cccc(C(F)(F)F)c2)no1 | 0.946
Clc1ccccc1OCc1nc(-c2cccs2)no1 | 1.06
CCSc1nnc(-c2ccc(Cl)cc2)o1 | 0 (active)
COc1nc(-c2ccc(C)cc2)ccc1-c1noc(C)n1 | 0.9
CCOc1ccccc1-c1nnc(SCC(=O)Nc2nc(C)cs2)o1 | 0.993
O=C(CSc1nnc(-c2ccccc2Cl)o1)NCc1ccccc1 | 1.04
O=C(Nc1ccccc1-c1nc(-c2cccnc2)no1)c1cc2ccccc2o1 | 0.919
Cc1ccc(Cl)cc1NC(=O)CSc1nnc(-c2ccncc2)o1 | 0.913
O=C(CSc1nnc(-c2ccc(Br)cc2)o1)Nc1nccs1 | 1.01

SMILES | proportion of mobile M. hapla J2
c1ccc(-c2nc(C3CCCCC3)no2)cc1 | 0.956
Cc1ccc(-c2nnc(SCc3ccccc3Cl)o2)cc1 | 0.964
Fc1ccc(OCc2nc(-c3ccccc3)no2)cc1 | 1.02
Nc1nc(CSc2nnc(-c3ccccc3)o2)cs1 | 0.752
CN(C)C(=O)c1ccccc1-c1nc(-c2ccccc2Cl)no1 | 0.882
COc1ccccc1-c1nnc(SCC(=O)Nc2ccc(F)cc2)o1 | 0.995
Cc1cc(NC(=O)CSc2nnc(-c3ccc(Cl)cc3Cl)o2)no1 | 0.833
c1ccc(CSc2nnc(-c3cccnc3)o2)cc1 | 0.391 (active)
Cc1ccc(-c2noc(-c3ccccc3C(=O)N3CCC(C)CC3)n2)cc1 | 0.999
COc1ccc(-c2nnc(SCC(=O)Nc3ccc(Br)c(C)c3)o2)cc1 | 0.999
COc1nc(-c2ccccc2)ccc1-c1noc(-c2ccco2)n1 | 0.685 (active)
CC(C)C(=O)Nc1ccccc1-c1nc(-c2ccncc2)no1 | 0.987
O=C(Nc1ccc(-c2noc(-c3ccccn3)n2)cc1)c1cccc(Cl)c1 | 0.87
CCCCC(=O)Nc1ccccc1-c1nc(-c2ccncc2)no1 | 1.06
CCNC(=O)c1ccccc1-c1nc(-c2ccc(OC)cc2)no1 | 0.785
CCOc1ccccc1-c1nc(-c2ccc(Cl)cc2)no1 | 0.856
Cc1ccc(-c2nc(-c3ccc4c(c3)OCO4)no2)cc1 | 1
Brc1ccc(-c2noc(-c3cccs3)n2)o1 | 0.7 (active)
O=C(c1ccccc1-c1nc(-c2ccccc2Cl)no1)N1CCCCC1 | 0.932

Each molecule was assayed on Caenorhabditis elegans dauer (daf-2(e1370)) (assay: proportion of mobile C. elegans dauer larvae relative to DMSO control (fraction of DMSO control); higher = more viable, less nematicidal, active = 0.63 or less; extreme values may be limits of the assay). Details: 60 µM; 5 days; temperature: 20 °C.
In short: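 The proportion of mobile worms, relative to DMSO wells, was scored by dissection microscope and averaged over two biological replicates. Worms were C. elegans dauers, about 20 per well in liquid NGM in 96-well plates, generated from synchronized larvae on MYOB plates with E. coli OP50 at 25 °C for 48 h. They were treated with compound pinned to 60 µM final (0.6% v/v DMSO) and kept in sealed plates shaken at 200 rpm for 5 days at 20 °C.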

SMILES | proportion of mobile C. elegans dauer larvae
CNC(=O)c1ccccc1-c1nc(-c2ccc(F)cc2)no1 | 1
COc1cccc(-c2noc(COc3ccc(C)cc3)n2)c1 | 1
c1coc(-c2nc(-c3cccs3)no2)c1 | 1
COc1cccc(-c2noc(COc3ccc(C(C)C)cc3)n2)c1 | 1
N#Cc1ccccc1NC(=O)CSc1nnc(-c2ccccc2)o1 | 1
Brc1ccc(-c2noc(-c3cccs3)n2)cc1 | 0.383 (active)
Brc1ccc(-c2nc(-c3ccc4c(c3)OCO4)no2)cc1 | 1
O=C(Nc1cccc(-c2noc(-c3cccnc3)n2)c1)c1cccs1 | 1
COc1cccc(-c2nnc(SCc3ccccc3C)o2)c1 | 1
COc1ccc(Cl)cc1NC(=O)CSc1nnc(-c2ccc(C)cc2)o1 | 1
Cc1ccccc1OCc1nc(-c2cccc(C(F)(F)F)c2)no1 | 1
Clc1ccccc1OCc1nc(-c2cccs2)no1 | 1
CCSc1nnc(-c2ccc(Cl)cc2)o1 | 0 (active)
COc1nc(-c2ccc(C)cc2)ccc1-c1noc(C)n1 | 1
CCOc1ccccc1-c1nnc(SCC(=O)Nc2nc(C)cs2)o1 | 1
O=C(CSc1nnc(-c2ccccc2Cl)o1)NCc1ccccc1 | 1
O=C(Nc1ccccc1-c1nc(-c2cccnc2)no1)c1cc2ccccc2o1 | 1
Cc1ccc(Cl)cc1NC(=O)CSc1nnc(-c2ccncc2)o1 | 1
O=C(CSc1nnc(-c2ccc(Br)cc2)o1)Nc1nccs1 | 1

SMILES | proportion of mobile C. elegans dauer larvae
c1ccc(-c2nc(C3CCCCC3)no2)cc1 | 1
Cc1ccc(-c2nnc(SCc3ccccc3Cl)o2)cc1 | 1
Fc1ccc(OCc2nc(-c3ccccc3)no2)cc1 | 1
Nc1nc(CSc2nnc(-c3ccccc3)o2)cs1 | 1
CN(C)C(=O)c1ccccc1-c1nc(-c2ccccc2Cl)no1 | 1
COc1ccccc1-c1nnc(SCC(=O)Nc2ccc(F)cc2)o1 | 1
Cc1cc(NC(=O)CSc2nnc(-c3ccc(Cl)cc3Cl)o2)no1 | 1
c1ccc(CSc2nnc(-c3cccnc3)o2)cc1 | 1
Cc1ccc(-c2noc(-c3ccccc3C(=O)N3CCC(C)CC3)n2)cc1 | 1
COc1ccc(-c2nnc(SCC(=O)Nc3ccc(Br)c(C)c3)o2)cc1 | 1
COc1nc(-c2ccccc2)ccc1-c1noc(-c2ccco2)n1 | 1
CC(C)C(=O)Nc1ccccc1-c1nc(-c2ccncc2)no1 | 1
O=C(Nc1ccc(-c2noc(-c3ccccn3)n2)cc1)c1cccc(Cl)c1 | 1
CCCCC(=O)Nc1ccccc1-c1nc(-c2ccncc2)no1 | 1
CCNC(=O)c1ccccc1-c1nc(-c2ccc(OC)cc2)no1 | 1
CCOc1ccccc1-c1nc(-c2ccc(Cl)cc2)no1 | 1
Cc1ccc(-c2nc(-c3ccc4c(c3)OCO4)no2)cc1 | 1
Brc1ccc(-c2noc(-c3cccs3)n2)o1 | 0.5 (active)
O=C(c1ccccc1-c1nc(-c2ccccc2Cl)no1)N1CCCCC1 | 1
